# System: 4T1
# Assay: % inhibition of 4T1 cell number vs DMSO control; higher = stronger growth inhibition
# Conditions: 1 µM, 3 days
# Outline: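 In 96-well imaging plates whose edge wells went unused, 3000 4T1-H2B-GFP mouse breast cancer cells per well were seeded in 2% FBS medium onto plastic, denuded lung matrix, mCAF1 fibroblast-derived matrix, Matrigel (15 μg/mL) or 0.2% gelatin. Sixteen hours on, kinase inhibitors went in at 1 μM final for 3 days before formalin fixation, DAPI staining and imaging on an INCell Analyzer 2200. Counting of GFP-positive nuclei gave cell numbers, from which percent inhibition relative to control was derived.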
# [1] = substrate: lung fibroblast-derived matrix
# [2] = substrate: mCAF1 fibroblast-derived matrix
SMILES,% inhibition of 4T1 cell number (substrate: Matrigel) [%],% inhibition of 4T1 cell number (substrate: gelatin) [%],% inhibition of 4T1 cell number [1] [%],% inhibition of 4T1 cell number [2] [%],% inhibition of 4T1 cell number (substrate: plastic) [%]
CC(C)(C)c1cc(C=C(C#N)C#N)cc(Br)c1O,46.6,-2.78,2.02,0.929,35.7
O=C1NC(=O)c2c1c1c3ccccc3n3c1c1c2c2ccccc2n1[C@H]1CC[C@@H]3O1,30,44.2,-1.14,29.4,87.4
COc1ccc2c(c1)/C(=C/c1cnc[nH]1)C(=O)N2,24.5,50.7,8.25,17.6,17.3
O=[N+]([O-])/C=C/c1ccc2c(c1)OCO2 [Syk Inhibitor III],-4.15,-72.6,-12.2,-33.4,-19.4
"COC(=O)[C@]1(O)C[C@@H]2O[C@@]1(C)n1c3ccccc3c3c4c(c5c6ccccc6n2c5c31)C(=O)NC4 [K-252a, Nocardiopsis sp.]",87.4,91.8,2.02,98.1,91.5
COc1ccc2c(c[n+](C)c3c4cc5c(cc4ccc23)OCO5)c1OC [Chelerythrine Chloride],20,-43,4.48,8.26,-4.98
O=S(=O)(c1c(O)c(Cl)cc(Cl)c1Cl)c1c(O)c(Cl)cc(Cl)c1Cl [p38 MAP Kinase Inhibitor IV],-24.4,7.41,-2.09,31.2,-30.3
NC(=NN=Cc1ccc(-c2cccc([N+](=O)[O-])c2)o1)N[N+](=O)[O-] [ERK Inhibitor III],24.7,24.5,-2.29,-12.4,41.4

# Reference: the supplement of paper PMC8269313
